TLR4 MyD88 comp: TLR4-MyD88 interaction inhibition in cells; actives 0.18% (n = 200,000); HeLa CL3-4 TLR4/MyD88 BLA complementation, FRET ratio; inhibition, % at 8.4 µM; O00206+Q99836; AID 861; in the data active means inhibition above about 25%;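 further: 0% = vehicle and 100% = reference inhibitor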
Target sequence (O00206 whole entry, looked up): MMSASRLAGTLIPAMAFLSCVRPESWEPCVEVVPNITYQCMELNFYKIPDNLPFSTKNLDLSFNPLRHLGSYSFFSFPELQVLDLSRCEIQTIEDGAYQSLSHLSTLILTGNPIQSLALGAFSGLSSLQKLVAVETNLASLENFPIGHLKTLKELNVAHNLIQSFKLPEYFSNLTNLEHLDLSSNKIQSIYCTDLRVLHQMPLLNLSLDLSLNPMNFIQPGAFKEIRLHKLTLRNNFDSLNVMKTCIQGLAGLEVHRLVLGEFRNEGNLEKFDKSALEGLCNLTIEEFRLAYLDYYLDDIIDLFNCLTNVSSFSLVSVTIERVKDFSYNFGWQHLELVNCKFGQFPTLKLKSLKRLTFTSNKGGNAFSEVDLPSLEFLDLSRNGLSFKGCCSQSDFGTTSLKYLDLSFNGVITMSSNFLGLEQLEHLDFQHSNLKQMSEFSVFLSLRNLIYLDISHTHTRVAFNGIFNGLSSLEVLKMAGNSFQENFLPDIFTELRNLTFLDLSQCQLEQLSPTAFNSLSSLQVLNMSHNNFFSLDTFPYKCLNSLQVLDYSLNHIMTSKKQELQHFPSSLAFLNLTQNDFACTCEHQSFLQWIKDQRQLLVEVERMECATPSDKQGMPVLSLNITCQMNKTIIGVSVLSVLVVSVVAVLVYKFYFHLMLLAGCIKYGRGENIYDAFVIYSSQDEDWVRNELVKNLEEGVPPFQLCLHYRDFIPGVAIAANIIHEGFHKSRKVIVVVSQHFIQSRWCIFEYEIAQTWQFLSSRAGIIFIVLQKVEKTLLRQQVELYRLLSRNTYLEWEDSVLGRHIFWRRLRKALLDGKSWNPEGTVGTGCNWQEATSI
Target sequence (Q99836 whole entry, looked up): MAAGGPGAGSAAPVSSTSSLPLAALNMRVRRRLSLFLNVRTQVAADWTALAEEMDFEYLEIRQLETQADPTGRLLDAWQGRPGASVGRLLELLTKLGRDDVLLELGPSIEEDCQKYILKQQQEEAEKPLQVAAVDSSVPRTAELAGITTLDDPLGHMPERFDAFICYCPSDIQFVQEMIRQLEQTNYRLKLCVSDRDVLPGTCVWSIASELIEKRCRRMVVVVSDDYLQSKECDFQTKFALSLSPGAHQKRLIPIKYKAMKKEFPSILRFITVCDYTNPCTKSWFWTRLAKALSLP
TLR9-MyD88 block: TLR9-MyD88 interaction inhibition; actives 0.21% (n = 340,000); inhibition, % at 4.98 µM; CHO BLA complementation TLR9-MyD88, CCF4 FRET ratio;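 active means inhibition above the mean over all tested compounds plus 3 SD, cut at about 21% in these data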;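 further: 0% = DMSO only wells and 100% = clavulanate BLA inhibitor control wells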
NOD2-RIPK2 inh: blocks binding of human NOD2 to RIPK2. CHO BLA complementation NOD2-RIPK2, CCF4 ratio. O43353. inhibition, % at 4.98 µM. actives 0.38% (n = 360,000); in the data active means inhibition above about 21%;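 further: 0% = vehicle only and 100% = reference blocker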
Myeloid diff 2: myeloid differentiation induction | actives 1% (n = 360,000) | ER-HoxA9 myeloid progenitors, lysozyme-GFP differentiation, flow cytometry | AID 624256 | calls only at 10 µM;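 active means normalized GFP-positive differentiation at or above the plate's own cutoff, the solvent-only control mean plus 3 SD; inconclusive means no clear call, values can overlap the other calls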;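 further: cells exposed to compound for four days before flow analysis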
Myeloid diff CP1: myeloid differentiation induction | AID 651706 | shares compounds with Myeloid diff 2 | calls only | actives 2% (n = 2,300) | ER-HoxA9 myeloid progenitors, GFP/Mac1 double-positive flow;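 active means share of green or green-and-red cells above 9 and 9% in run 1 or 4 and 3% in run 2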
GFP autofluor: flagged as fluorescent in myeloid differentiation counter-screen | shares compounds with Myeloid diff 2 | ER-HoxA9 myeloid progenitors, no estrogen, GFP autofluorescence flow cytometry; vehicle wells 0%, positive control 100% | fluorescence response, % (test concentration not listed) | actives 7.4% (n = 2,300);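 active means over 5% cells positive for green fluorescent reporter, or over 2% positive for both it and APC stain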;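 further: range taken on the double positive population between DMSO and positive control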
An asterisk follows results filed as active; i = inactive; ? = inconclusive; / = no result given; + = active, no number. Most compounds without a hit are left out; they make up all but 1.5% or so of the library.

SMILES	TLR4 MyD88 comp	TLR9-MyD88 block	NOD2-RIPK2 inh	Myeloid diff 2	Myeloid diff CP1	GFP autofluor
COC(=O)CSc1nnc(-c2ccc(S(=O)(=O)N3CCCCC3)cc2)o1	4	2	-3	+	i	0
CCOc1ccc(C2C(C#N)=C(N)SC(N)=C2C#N)cc1OC	-7	/	/	/	/	/
Cc1ccc(OCCn2c(C)nc3ccccc32)cc1	/	-5	-4	i	i	0
Nc1c(C(=O)Nc2ccccc2)sc2nc(-c3ccco3)ccc12	0	16	2	i	/	/
COc1ccccc1COc1cccn2c(N(C)C(=O)CCC3CCCC3)c(C)nc12	/	/	-4	+	i	0
COCc1cc(C)n(CC(=O)Nc2ccccc2C(=O)OC)c(=O)c1C#N	-5	-15	3	i	i	1
O=C(CCNC(=O)c1ccc(Br)cc1)NC1CCCc2ccccc21 (stereo not given)	/	-2	-6	+	+	0
CN(C)c1ccc(-c2cc(NC=O)c3ncc(-c4ccc(F)c(Cl)c4)n3c2)cc1	/	/	12	+	i	1
Cc1cc(C)nc(/N=C(/NC(=O)Nc2cccc(Cl)c2)Nc2ccccc2)n1	-5	-9	-6	i	i	0
COc1ccccc1C#Cc1cnc2c(c1)C(=O)N([C@H](C)CO)C[C@@H](C)[C@@H](CN(C)C(=O)c1ccc3c(c1)OCO3)O2	/	-5	10	i	/	/
CC(C)(C)OC(=O)[C@H](Cc1ccccc1)NC(=O)c1[nH]cnc1C(=O)N[C@@H](Cc1ccccc1)C(=O)OCc1ccccc1	/	3	3	i	/	/
COC(=O)CC1N(S(=O)(=O)c2ccc(C)cc2)c2ccccc2C1(C(=O)OC)C(=O)OC (stereo not given)	/	/	8	i	/	/
CCCCOCCCNC(=O)C[C@@H]1C[C@@]2(C(=O)OC)CCCCC=C2N(Cc2cccc3ccccc23)C1=O	/	/	11	i	/	/
O=C(CSc1nc2ccccc2n1CC(=O)N1CCCC1)N1CCN(C(=O)c2ccco2)CC1	2	-7	-3	i	i	0
Cc1cc(C)c(S(=O)(=O)c2ccc(Cl)cc2)c(Cl)n1	1	7	-16	i	/	/
O=C(CN1C(=O)C2CCCCC2C1=O)N1CCN(c2ccc(F)cc2)CC1 (stereo not given)	15	-4	4	+	i	0
Cc1ccccc1N(CC(=O)NCCSCc1ccco1)S(C)(=O)=O	-4	-5	-2	+	i	1
O=[N+]([O-])c1ccc(NN=Cc2ccc(O)cc2)nc1	/	11	4	i	/	/
CCOC(=O)c1c(-c2ccc(OC)cc2)csc1NC(=O)CSc1ncnc2sccc12	3	-6	0	i	i	1
CCCCNC(=S)NNC(=O)c1csc(C)c1	5	-11	-8	i	i	0
CC1(C)Cc2c(C#N)c(N)n(-c3ccccc3)c(=S)c2CO1	/	/	-4	i	/	/
Cc1cc2nc(-c3ccc(F)cc3)c(Cc3cccc(Cl)c3)n2c(C)c1Br	/	/	-11	i	/	/
COc1cc(NC(=O)c2cc3nc(C4CC4)cc(C(F)(F)F)n3n2)c(OC)cc1Cl	10	-9	-5	i	i	0
Cn1cc(Cc2ccc(C(=O)N3CCOCC3)cn2)c2ccccc21	/	/	0	i	/	/
Cc1cc(S(=O)(=O)N2CCCCC2CCNC(=O)C(=O)NC2CC2)ccc1F (stereo not given)	/	0	-6	i	/	/
SMILES	TLR4 MyD88 comp	TLR9-MyD88 block	NOD2-RIPK2 inh	Myeloid diff 2	Myeloid diff CP1	GFP autofluor
CC1=C(C(=O)N(C)C)CC(CC(=O)NCCCN(C)C)C(=O)N1Cc1ccc(C(C)(C)C)cc1 (stereo not given)	/	-1	5	i	/	/
O=C(Cn1ncc(Cl)c(Cl)c1=O)c1ccc2c(c1)OCCO2	/	2	14	/	/	/
COc1cc(C=C2C(=O)c3ccccc3C2=O)ccc1O	/	-3	-5	i	/	/
Cc1cc(/C=c2\sc3nc4ccccc4n3c2=O)c(C)n1-c1ccc(C(=O)O)cc1	-1	0	13	i	/	/
CCCS(=O)(=O)NC(=O)C1(C)CCN(C(=O)c2cccc(C(F)(F)F)c2)C1 (stereo not given)	/	/	-1	+	i	0
CCCCCCCCN1C(=O)[C@H](CC(=O)NCc2cccs2)C[C@@]2(C(=O)OC)CC(C)(C)CC=C12	/	/	2	i	/	/
COc1cccc(C2C(C(=O)c3ccc(C)o3)=C(O)C(=O)N2c2cc(C)on2)c1 (stereo not given)	/	-4	-2	i	/	/
Cc1cc(C(=O)COc2ccc(F)cc2Br)c(C)n1C1CC1	/	-8	0	i	i	2
Cc1cc(C)cc(N(C(=O)Cc2cccs2)C(C(=O)NC2CCCC2)c2ccc(C)o2)c1 (stereo not given)	7	6	-5	i	/	/
CCOC(=O)C1=NN(C(=O)c2ccc(OC)cc2)C(O)(c2ccc(Cl)cc2)C1 (stereo not given)	-5	1	0	+	i	0
CCCCCC(=O)N1C[C@@H](n2cc(C3CC3)nn2)[C@H](O)C[C@@H]1c1ccc(Cl)cc1	/	-16	-2	i	/	/
O=C(NC1CCCCC1)C1c2ccccc2OCC(=O)N1Cc1ccc2c(c1)OCO2 (stereo not given)	/	/	-8	i	/	/
COc1cccc2sc(=NC(=O)CS(=O)(=O)c3ccc(Cl)cc3)n(C)c12	/	3	-11	+	i	0
Cc1ccc2nsnc2c1NC(=O)c1ccc([N+](=O)[O-])o1	/	2	2	+	i	0
Cn1c(C(=O)NCCCN2CCN(c3ccc(F)cc3)CC2)cc2c(=O)n(C)c3ccccc3c21	/	1	-4	?	/	/
CC(=O)C1=CCC(c2ccccc2)N(Cc2ccccc2)C1 (stereo not given)	/	/	-2	i	/	/
CCOC(=O)[C@]12CCC=C1N(Cc1ccco1)C(=O)[C@H](CC(=O)NCCCOC)C2	/	/	16	i	/	/
COc1ccc(CC(=O)N[C@@H](CCSC)C(=O)N2CCC3(CC2)NCCc2[nH]cnc23)cc1	/	-15	-8	i	/	/
O=C(/C=C\c1ccc2c(c1)OCO2)Nc1c2c(nn1-c1ccc(Cl)cc1)CSC2	12	4	-2	i	i	0
COC(=O)c1ccc(N2Cc3ccccc3/C2=N\C(=O)Nc2ccccc2)cc1	12	-2	0	i	/	/
O=C(/C=C/[C@H]1O[C@@H](n2ccc(=O)[nH]c2=O)[C@H](O)[C@@H]1O)NCc1cccc2ccccc12	/	/	4	+	i	0
Cc1ccc2nc(SCC(=O)Nc3cccc(S(=O)(=O)NC4=NCCCCC4)c3)[nH]c2c1	/	-3	12	i	i	96*
NC(=O)CSc1ncc(-c2ccc([N+](=O)[O-])cc2)[nH]1	-2	0	3	i	/	/
COCCNc1nc(NCc2cccc(OC)c2)c2sc(-c3ccccc3)cc2n1	/	/	-5	+	i	0
COc1ccc(C=C2C(=O)c3ccccc3C2=O)cc1O	-13	-8	-8	i	/	/

Bioassay records: PubChem, several laboratories
